Screening data (PubChem BioAssay)
This is a sample that favours compounds with a hit; in the whole collection about 4.1% have one here.
tim23-1 inh: tim23-1 yeast growth inhibition; AID 463212; inhibition, % at 20 µM; S. cerevisiae tim23-1 growth, BacTiter-Glo luminescence, 24 h; 330,000 tested, 1.3% active;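 active means growth inhibition of the mutant yeast at or above 50%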;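 further: temperature-sensitive mutant grown at 25 °C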
tim10-1 inh: tim10-1 yeast growth inhibition | S. cerevisiae tim10-1 ts strain growth, BacTiter-Glo, 24 h | inhibition, % at 20 µM | 330,000 tested, 2.2% active;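 active means inhibition of at least 40%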;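 further: mutant grown at 25 °C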
NALP3 yeast inh: inhibitors of NALP3 inflammasome in yeast. inhibition, % at 10 µM. Yeast reconstituted NLRP3/ASC/caspase-1, beta-gal luminescence, 24 h. AID 2825. 330,000 tested, 0.39% active;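 active means inhibition of 50% or more; inactive means inhibition below 50%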
NALP1 inh: NALP1 inhibition; S. cerevisiae NALP1/ASC/caspase-1 growth, X-gal OD620, 72 h; inhibition, % at 10 µM; 280,000 tested, 0.61% active; in the data active means inhibition mostly above about 24%, no sharp cut-off; inactive means mostly below about 32%
PfHsp90 set2: reduces growth (ATP signal) of yeast expressing P. falciparum Hsp90. S. cerevisiae expressing PfHsp90, BacTiter-Glo ATP, 48 h; yeast lacking PDR1 and PDR3 efflux regulators. inhibition, % at 9.4 µM. 310,000 tested, 0.32% active. AID 504621;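 active means every replicate shows inhibition above about 80%, whatever the replicate mean, limit read from the data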
TIM10 inh: inhibits growth of TIM10 yeast strain. S. cerevisiae TIM10 strain growth, BacTiter-Glo luminescence, 24 h. inhibition, % at 10 µM. 330,000 tested, 1.4% active. AID 463195;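 active means inhibition of 40% or more at the single tested concentration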;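 further: wild-type TIM10 isogenic control strain grown at permissive 25 °C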
tim10-1 confirm: tim10-1 yeast growth inhibition, confirmed | shares compounds with tim10-1 inh | S. cerevisiae tim10-1 ts strain growth, BacTiter-Glo, 24 h | AID 463213 | 7,400 tested, 56% active | inhibition, % at 20 µM;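 active means inhibition of yeast growth at or above a set limit in either of two repeat tests at 20 µM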;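 further: tim10-1 mutant grown at permissive 25 °C to find synthetic lethal compounds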
TIM10 conf: TIM10 yeast growth inhibition, confirmed | shares compounds with TIM10 inh | S. cerevisiae tim10 strain growth, BacTiter-Glo luminescence, 24 h | inhibition, % at 10 µM | 4,600 tested, 63% active;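 active means inhibition of yeast growth at or above a set limit in either of two replicates at 10 µM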; further: this counterscreen used the strain with wild-type TIM10
tim23-1 conf: confirmation of tim23-1 mutant yeast growth inhibitors. shares compounds with tim23-1 inh. S. cerevisiae tim23-1 growth, BacTiter-Glo luminescence, 24 h. inhibition, % at 20 µM. 4,400 tested, 83% active;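 active means inhibition above about 39% in either of two replicate wells at 20 µM, limit read from the data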;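 further: temperature-sensitive tim23-1 mutant grown at 25 °C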
A number is an active result; - = inactive; . = no result shown.

SMILES	tim23-1 inh	tim10-1 inh	NALP3 yeast inh	NALP1 inh	PfHsp90 set2	TIM10 inh	tim10-1 confirm	TIM10 conf	tim23-1 conf
CCn1c(C)nc2cc(-c3nc4n(n3)Cc3ccccc3-4)ccc21	65	60	-	-	-	54	51	49	68
O=C(Nc1ccc(Cl)c(Cl)c1)N1N=CCC1c1ccccc1 (stereo not given)	52	56	-	-	-	-	46	.	57
N/C(=N\OC(=O)C12CC3CC(CC(C3)C1)C2)c1ccccn1	51.4	61.9	-	-	-	41.3	44.3	-	48.9
O=C(O)c1cc(-c2ccc(Cl)c(Cl)c2)n(-c2ccccc2)n1	-	-	-	-	-	-	.	.	.
Cc1ccc(C(=O)NNC(=O)c2ccc(NC(=O)C(C)(C)C)cc2)cc1	-	-	-	-	-	-	.	.	.
Cc1ccn(S(=O)(=O)c2ccc(N3CCCC3=O)cc2)n1	-	-	-	-	-	-	.	.	.
S=C(NCC1CCCO1)N1CCN(c2nc(-c3ccc(Cl)cc3)cs2)CC1 (stereo not given)	50	51	-	-	-	40	39	43	52
CC1=C(C(=O)OCc2ccccc2)C(c2ccccc2OS(=O)(=O)c2ccccc2[N+](=O)[O-])NC(=O)N1CCCC(=O)O (stereo not given)	-	-	-	.	.	-	.	.	.
CS(=O)c1nc(-c2ccc(Br)cc2)cc(-c2ccccc2)c1C#N (stereo not given)	68	41	-	-	-	-	46	.	60
O=C1C(c2ccccc2)=[N+]([O-])c2ccccc21	61.4	57.6	-	.	-	54.8	47.5	52.7	-
Cn1c(=O)c(C(=O)NNC(=O)c2cccc(Cl)c2)c(O)c2ccccc21	-	-	-	-	-	-	.	.	.
O=C1OC(c2ccc(Br)cc2)=N/C1=C\c1ccco1	58	57	-	-	-	45	-	-	44
CC1=CC(C)(C(Cl)Cl)C(C)=CC1=O (stereo not given)	-	-	-	-	-	-	.	.	.
O=C(Nc1ccccc1Cl)N1CCCN(c2nc(-c3ccccc3)ns2)CC1	55.4	43.0	-	-	-	45.9	-	32.8	45.0
O=C(CCSc1ccc(Br)cc1)c1ccc(O)cc1	62	50	-	-	97	-	49	.	74
CCOc1ccc(C(=O)Nc2ccc3c(c2)OCCO3)cc1	-	-	-	-	-	-	.	.	.
O=C(Nc1nc(-c2ccco2)c(-c2ccco2)s1)C1CCC1	65.7	44.6	-	-	-	46.0	58.8	48.5	59.5
C/C(CC1CC(C)OC1=O)=N\NC(N)=S (stereo not given)	-	-	-	-	-	-	.	.	.
CC1CCc2[nH]c3ccc(C(=O)N4CCCC(C(F)(F)F)C4)cc3c2C1 (stereo not given)	67.7	41.8	-	.	.	-	-	.	54.6
Cc1ccc(NC(=S)NCCc2ccc(F)cc2)c(C)c1	-	-	-	-	-	-	.	.	.
Cc1ccc(-c2nnn(CC(=O)N(c3cccc(F)c3)C(C(=O)NC3CCCC3)c3ccco3)n2)o1 (stereo not given)	-	-	-	-	-	-	.	.	.
Fc1ccc(CNC(=S)Nc2ccc(Cl)cc2)cc1	-	-	-	-	-	-	.	.	.
Cc1ccccc1-c1nnc2c3ccccc3c(C)nn12	-	-	-	-	-	-	.	.	.
c1ccc(N/N=C(\Cc2ncc[nH]2)c2ccccc2)cc1	-	-	-	-	-	-	.	.	.
Cc1c(C#N)c(N=CN(C)C)c(C(=O)c2ccc(Br)cc2)n1-c1ccccc1	55.7	41.0	-	-	-	41.9	-	-	-
Cc1ccccc1C(=O)O/N=C(\N)c1ccccc1	57	55	-	-	-	53	58	50	68
O=C(NS(=O)(=O)NC1CCCCC1)C1=C(N2CCCC2)COC1=O	-	-	-	.	-	-	.	.	.
O=C(/C=C/c1cccc([N+](=O)[O-])c1)N1CCOCC1	-	-	-	-	-	-	.	.	.
